# Bioassay records (PubChem BioAssay)
# This is a sample that favours compounds with a hit; in the whole collection about 3.7% have one here.
# RE007 growth inh: less growth of the S. pombe RE007 Vpr strain. S. pombe RE007 Vpr strain, BacTiter-Glo ATP luminescence, 24 h. Potency, µM (top dose mostly 92.2 µM), for inactives: top-dose activity change, negative = less growth, actives largely listed as inhibitors. 360,000 tested, 0.21% active. AID 651644; active = well fitted falling curve with a large enough effect; inconclusive = small, poorly fitted or top-dose-only effect; inactive = no such curve, though single readings can be large or run the other way; also: nearly all actives have a fitted effect of over 50% in size
#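 Fission yeast strain RE007, carrying one chromosomally integrated HIV-1 vpr copy, was seeded at OD 0.01 in PMG+AL medium with 23 nL pinned compound. After 24 h at 30 °C and 99% humidity, viability was read by BacTiter-Glo luminescence.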
# TbPYK inhibitor: blocks Trypanosoma brucei pyruvate kinase; Q57TT1; TbPYK enzyme, Kinase-Glo Plus ATP luminescence, 45 min; Potency, µM (doses to about 76.8 µM), without a hit: at the highest dose activity, negative = inhibition, usual class: inhibitors; 410,000 tested, 0.12% active; AID 624173; also: nearly all actives have a fitted effect of over 50% in size
#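 Luminescent Kinase-Glo Plus end-point after 45 min room-temperature reaction of T. brucei pyruvate kinase started with 130 uM ADP (final). Buffer TEA 50 mM pH 7.2 with KCl, MgCl2, BSA, Tween-20; titration-based qHTS with fitted concentration-effect curves.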
# Sm TGR block: blocks Schistosoma mansoni thioredoxin glutathione reductase. AID 485364. Potency, µM (doses to about 114 µM), without a hit: at the highest dose activity change, negative = inhibition, hits mostly inhibitors. 360,000 tested, 3% active. purified TGR, DTNB reduction, TNB absorbance 405 nm. Q962Y6; also: nearly all actives have a fitted effect of over 60% in size
#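 Kinetic colorimetric format: TGR-catalysed, NADPH-driven DTNB reduction monitored via TNB absorbance. Enzyme dispensed at 20 nM; compound exposure 15 min at room temperature before reaction start.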
# FMDV inh: blocks foot and mouth disease virus | 410,000 tested, 1.2% active | AID 1159524 | FMDV antiviral cell-based qHTS | Potency, µM (highest dose often 57.9 µM), for the others: at the highest dose activity change, negative = inhibition, usual class: inhibitors; calls by dose curve; tested in HEK293T cells; also: read-out not given here; nearly all actives have a fitted effect of over 45% in size
# An asterisk follows results filed as active; ? = inconclusive; . = no result shown; ! = a repeat was not active; [ ] = dose if it differs, or a comment. Unless noted, calls follow the shape of the dose curve; as a rule, active = well fitted curve in the direction sought with a large enough effect; inconclusive = small, poorly fitted or top-dose-only effect, or another doubt; inactive = no such curve, though single readings can be large; an effect the other way counts as inactive or inconclusive. % is scaled to controls: 0 for no effect and ±100 for the full control effect; potency is read from the fitted curve at half-maximal effect.
SMILES,RE007 growth inh,TbPYK inhibitor,Sm TGR block,FMDV inh
CCC(Sc1nnc(-c2ccc(OC)cc2)c(-c2ccc(OC)cc2)n1)C(=O)Nc1cccc(OC)c1 (centres undefined),.,3.2%,11.9%,-12.5%
CC(=O)N=c1sc2nc3ccccc3nc2n1N(C(C)=O)C(C)=O,-30.0%,-28.1%,50.1µM*,-4.8%
COc1ccc(C2CC(=O)N3CN(C4CCCCC4)CSC3=C2C#N)cc1 (centres undefined),.,22.4µM*,7.94µM*,-13.7%
COc1ncccc1C(=O)N1CCOc2ccc(C(O)C(c3ccccc3)c3ccccc3)cc2C1 (centres undefined),.,.,.,4.7%
CCc1ccc(NC(=O)Cn2c(=O)n(CCC(=O)NCCc3ccc(OC)c(OC)c3)c(=O)c3ccccc32)cc1,.,1.0%,-1.6%,6.5%
COc1cc(-c2ccc(Cl)cn2)cc2c1OCCN(C(=O)c1ccccc1-n1cccn1)C2,.,.,.,-8.7%
O=C(Nc1cc(C(F)(F)F)ccc1Cl)c1cnn(-c2ccccc2)c1-n1cccc1,.,4.2%,-2.0%,31.6µM*
CC(C)N(CCO)Cc1nc(N2CCOCC2)c2cc(Cl)ccc2n1,.,.,.,-2.6%
O=C(NCc1ccccn1)c1ccc(CS(=O)(=O)Cc2ccc(Cl)cc2)o1,-2.6%,7.2%,28.2µM*,-16.3%
Cc1ccc(S(=O)(=O)N/N=C/c2cc([N+](=O)[O-])ccc2O)cc1[N+](=O)[O-],-16.1%,3.2%,28.2µM*,56.1%
O=C(Cn1nc(Cl)nc1Cl)c1ccc2c(c1)OCCO2,?,-2.0%,20µM*,?
Cc1ccc(CNc2nc(CN3CCN(C=O)CC3)nc3ccccc23)o1,.,.,.,-3.0%
CCOC(=O)c1ccc(-n2c(C)ccc2C)cc1,2.6%,2.9%,28.2µM*,2.4%
CCOC(=O)C1CCCN(CCC(C)c2ccccc2)C1 (centres undefined),14.1%,27.0%,1.8%,-22.2%
O=C(Nc1ccccc1F)c1cc(-c2ccco2)nc2ccccc12,-22.3%,-5.3%,.,-22.9%
CCCN(CCC)C1=N/C(=C\c2ccco2)C(=O)N1c1ccccc1,-13.1%,-1.3%,15.8µM*,-6.1%
Cc1ccc(NNS(=O)(=O)c2ccc(C)cc2)cc1,31.6µM*,?,7.94µM*,-6.5%
Cc1cc(C)c(Cn2c(C(O)c3ccccc3)nc3ccccc32)c(C)c1 (centres undefined),.,2.2%,0.1%,-26.1%
CCSc1oc(-c2ccco2)nc1S(=O)(=O)c1ccc(C)cc1,-0.8%,0.8%,39.8µM*,-8.6%
CC(C)N(CCC(=O)c1ccc2ccccc2c1)Cc1ccccc1,3.98µM*,-0.3%,0.126µM*,-28.7%
O=C(Cc1ccc(F)cc1)NCCc1csc2nc(-c3ccccc3F)nn12,.,2.8%,3.1%,-11.8%
CN(C)S(=O)(=O)c1ccc2[nH]cc(/C=C/c3nc4ccccc4c(=O)n3-c3ccccc3)c2c1,-12.9%,-3.7%,-13.8%,-9.4%
CN(C)CCCNC(=S)N(CCN(C)C)Cc1cc2cc3c(cc2[nH]c1=O)OCCO3,-25.2%,-1.2%,44.7µM*,-5.4%
Cc1nc(CCNC(=O)CC2C(=O)NCCN2Cc2ccccc2F)sc1C (centres undefined),-17.0%,-6.2%,-29.5%,-8.1%
Cc1ccc(N2C(=O)C3CCCN3C2=S)cc1C (centres undefined),1.9%,15.6%,9.8%,5.2%
SMILES,RE007 growth inh,TbPYK inhibitor,Sm TGR block,FMDV inh
NC(=O)c1ccsc1NC(=O)COC(=O)/C=C/c1ccccc1,12.3%,1.3%,4.7%,?
O=C(COc1ccccc1)NC1C(=O)N2C(C(=O)O)=C(Cl)CSC12 (centres undefined),3.8%,-10.9%,?,-20.7%
CC(=O)Nc1cc(C(=O)N2CCN(C(=O)c3ccco3)CC2)cc2ncn(CCc3ccccn3)c12,.,.,.,-10.1%
O=C(NCc1ccco1)C1CCCN(S(=O)(=O)c2ccc(-n3cnnn3)cc2)C1 (centres undefined),-8.6%,3.9%,20µM*,-7.6%
O=c1c2ccccc2cnn1CCOc1ccccc1,-24.9%,?,-16.4%,10µM*
COc1ccc(CC(=O)Nc2cccc(-c3nnc(-c4ccc(C)cc4)o3)c2)cc1OC,4.9%,1.6%,3.8%,3.98µM*
C=CCOc1cccc(C2C(C(=O)c3ccc(C)o3)=C(O)C(=O)N2CCN(C)C)c1 (centres undefined),5.7%,-6.1%,35.5µM*,-9.3%
O=C(c1ccc(CS(=O)(=O)c2ccc(Br)cc2)o1)N1CCCC1,11.5%,-11.0%,0.0%,?
CCC1(C2CCN(C(=O)c3ccc(C)c(C)c3)CC2)NC(=O)N(CCc2scnc2C)C1=O (centres undefined),.,.,.,11.7%
C=CCn1c(-c2cccn(Cc3ccccc3)c2=O)n[nH]c1=S,8.3%,?,11.6%,-22.2%
Fc1ccccc1NC(=S)Nc1ccc(Br)cc1,-3.0%,-4.3%,50.1µM*,21.7%
Fc1ccccc1N1CCN(c2ncnc3c2nc2n3CCCC2)CC1,.,-3.3%,2.1%,?
COc1cc(CN2CCC3(CC2)CC3C(=O)Nc2ccc3sc(C)nc3c2)ccc1F (centres undefined),.,.,.,-10.2%
COc1ccc2c(c1)CCc1c(C(=O)Nc3c(C)nn(Cc4ccccc4)c3C)noc1-2,-1.9%,-3.1%,89.1µM*!,28.2µM*
Cc1cc(C)cc(OCC(=O)N2N=C(C(F)(F)F)CC2(O)C(C)(C)C)c1 (centres undefined),23.4%,-9.9%,50.1µM*,?
CCOC(=O)/C(C#N)=C/c1cc2ccccc2nc1N1CCOCC1,-26.4%,-0.6%,41.4%,3.4%
CC(=O)Nc1ccc(NC(=O)COC(=O)/C(=C/c2ccccc2)n2nnnc2C)cc1,8.4%,-0.5%,-11.0%,20µM*
Cc1c(C#N)c(N)nc2c3c(sc12)NC(=O)CC3c1ccc(Cl)cc1 (centres undefined),22.2%,-15.8%,-5.2%,22.4µM*
O=C(/C=C/c1ccccc1)CC(O)(c1ccccc1)C(F)(F)F (centres undefined),-16.3%,0.2%,28.2µM*,.
CC1CCN(c2ccc(NC(=S)NC(=O)c3ccco3)cc2)CC1,-3.8%,-2.5%,?,-0.9%
Cc1cc(-c2csc(NC(=O)c3ccc(=O)n(C)n3)n2)c(C)n1CC1CCCO1 (centres undefined),-3.7%,?,35.5µM*,?
Nc1cccc2c1C(=O)N(C(=O)/C=C/c1cccc(Br)c1)C2=O,?,-1.1%,2.51µM*,?
CC(=O)Nc1ccc(S(=O)(=O)N(C)CC(=O)OCC(=O)N2CCN(C(=O)c3ccco3)CC2)cc1,-10.3%,-5.1%,50.1µM*,0.2%
Cc1c(C(=O)N(C)c2cccc(C(F)(F)F)c2)sc2nc3n(c(=O)c12)CCCCC3,.,-4.0%,10µM*,-26.5%
O=C(Nc1ccc2nn(-c3ccccc3)nc2c1)c1ccc2c(c1)OCCO2,0.5%,8.2%,-38.2%,25.1µM*
SMILES,RE007 growth inh,TbPYK inhibitor,Sm TGR block,FMDV inh
CCN(CC)S(=O)(=O)c1ccc(C)c(NC(=S)N2CCN(Cc3ccc4c(c3)OCO4)CC2)c1,1.8%,-13.7%,0.7%,20µM*
COc1ccc(CCN2C(=O)CC(Nc3ccc(N4CCOCC4)cc3)C2=O)cc1OC (centres undefined),4.2%,-18.9%,20µM*,?
Cc1cccc(NC(=O)CS(=O)(=O)c2cccc3nsnc23)c1,.,-2.0%,-12.3%,?
CCC(=O)Nc1ccc(Cl)c(NC(=S)NC(=O)c2ccco2)c1,2.3%,-2.6%,?,8.3%
Cc1cc(Nc2cccc(Cl)c2)c2ccccc2n1,-1.9%,-6.1%,1.8%,?
CCC1CN(C(=O)Nc2cc(C)ccc2OC)c2cc(Cl)ccc2O1 (centres undefined),.,1.9%,3.8%,-19.6%
